Data taken from PubChem BioAssay.
Results with a measured potency or affinity are listed apart. Results filed as inconclusive are left out. Activity calls are given as the source filed them. Unless noted, how the calls were made is not given here.

Assays:
[1] = PAX8 transcriptional activity inhibition in RMG-I – RMG-I cells, luciferase, cherry-pick, dose response (AID 687027;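 active means every replicate test run called active, with the signal dropping as expected and potency within twice the top valid dose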)
[2] = RMG-1 ovarian cancer cell viability loss – cherry-pick, dose response (AID 687029;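 active means signal drop whose fitted half-maximal concentration is at most twice the top valid dose, in every test run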;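 further: cells exposed to compound for 96 hours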)
[3] = IOSE-T80 viability loss, PAX8-independent line – cell-based, cherry-pick, selectivity assay for PAX8 inhibitor project, dose response (AID 687032;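 active means fitted half-maximal concentration for viability loss no higher than twice the top valid dose, in every repeat run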;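 further: cells exposed to compound for 96 h before reading; 0% = neutral control wells and -100% = 2 µM mitoxantrone kill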)
[4] = CMV-driven luciferase expression suppression in HEK293 – cell-based, luminescence, dry powder, counter-screen for Pax8 inhibitor project, dose response (AID 743020;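 active means signal-lowering compounds whose fitted half-maximal concentration is at or below twice the top tested dose in every run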;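 further: HEK293 cells stably expressing the CMV luciferase reporter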)
[5] = general cell-killing toxicity readout – plate reader, dry powder samples, cytotoxicity control for PAX8 inhibitor project, dose response (AID 743021)
[6] = IGROV1 cell killing – plate reader, dry powder samples, PAX8 inhibitor project, dose response (AID 743043);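 further: more negative means fewer viable cells or more cytotoxicity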
[7] = OVCAR-3 cell viability loss – plate reader, dry powder samples, PAX8 inhibitor project, dose response (AID 743044); details: max activity: at 35 µM, active compounds read low unless noted
[8] = toxicity toward immortalized ovarian surface epithelium – cell-based, plate reader, dry powder samples, cytotoxicity control for PAX8 inhibitor project, dose response (AID 743045);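 further: 0% = neutral control median and -100% = positive control median; more negative values mean more cell killing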
[9] = A2780 cell killing – plate reader, dry powder samples, cytotoxicity control, dose response (AID 743046);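 further: 0% = neutral control wells and -100% = cytotoxic reference compound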
[10] = OVCAR8 cell viability loss – plate reader, dry powder samples, PAX8 project, dose response (AID 743197)

Measured: max activity

CC=Cc1ccc2n(c1=O)C[C@H]1[C@H](CO)[C@@H](C(=O)NC3CCC3)N(CC)[C@@H]21 (mixture of isomers)
inactive: [1] | [2] | [3] | [4] | [5] | [6] | [7] 9.45% | [8] | [9] | [10]

COc1ccc(NC(=O)N2CCCCN3[C@@H](CO)[C@@H](c4ccc(C5=CCCC5)cc4)[C@@H]3C2)cc1
inactive: [1] | [2] | [3] | [4] | [5] | [6] | [8]

CN(C)C(=O)c1cccc(-c2ccccc2[C@@H]2[C@@H](C#N)N(C(=O)C3CC3)[C@H]2CO)c1
inactive: [1] | [2] | [3] | [4] | [5] | [6] | [7] 12.7% [at 0.26 µM, active compounds read low] | [8] | [9] | [10]

Fc1cccc(CN2C[C@@H]3N[C@H](C2)C3c2ccc(-c3ccccc3)cc2)c1 (stereo not given in full)
inactive: [1] | [2] | [3] | [4] | [5] | [8]

COc1ccc2c3c([nH]c2c1)[C@@H](CO)N(C(=O)C1CC1)CC31CN(Cc2nccs2)C1
inactive: [1] | [2] | [3] | [4] | [5] | [6] | [7] 23.4% [at 4.2 µM, active compounds read low] | [8] | [9] | [10]

CO[C@@H]1CN(C)C(=O)c2cc(NC(=O)c3ccccc3F)ccc2OC[C@@H](C)N(CC2CC2)C[C@@H]1C
inactive: [1] | [2] | [3] | [4] | [5] | [6] | [7] 9.58% [at 0.5 µM, active compounds read low] | [8] | [9] | [10]

COc1ccc(-c2cn(CC[C@H]3CC[C@@H](NC(=O)Cc4ccccn4)[C@@H](CO)O3)nn2)cc1
inactive: [1] | [2] | [3] | [4] | [5] | [6] | [7] -22.3% [at 4.2 µM, active compounds read low] | [8]

O=C(C[C@@H]1C=C[C@H](NC(=O)Nc2ccc(C(F)(F)F)cc2)[C@H](CO)O1)NCCN1CCCC1
inactive: [1] | [2] | [3] | [4] | [5] | [6] | [7] 7.59% [at 2.1 µM, active compounds read low] | [8] | [9] | [10]

C[C@@H]1CN([C@@H](C)CO)C(=O)c2cc(NS(=O)(=O)c3ccc(Cl)cc3)ccc2O[C@@H](C)CCCCO[C@H]1CN(C)C
inactive: [1] | [2] | [3] | [4] | [5] | [6] | [7] -14.3% | [8] | [9] | [10]

O=C(Cc1ccccn1)NCC[C@@H]1CC[C@H](NC(=O)Nc2ccc(C(F)(F)F)cc2)[C@@H](CO)O1
inactive: [1] | [2] | [3] | [4] | [5] | [6] | [7] -10.6% [at 16 µM, active compounds read low] | [8] | [9] | [10]

COc1cccc(-c2ccc(C3[C@@H]4CN(Cc5cccc(F)c5)C[C@H]3N4)cc2)c1 (stereo not given in full)
inactive: [1] | [2] | [3] | [4] | [5] | [9] | [10]

O=C(Cc1ccccn1)N[C@H]1CC[C@H](CCn2cc(-c3ccccc3)nn2)O[C@@H]1CO
inactive: [1] | [2] | [3] | [4] | [5] | [6] | [7] -16.8% [at 16 µM, active compounds read low] | [8] | [9] | [10]

COc1ccc(-c2cn(CC[C@@H]3CC[C@H](NC(=O)Cc4ccccn4)[C@H](CO)O3)nn2)cc1
inactive: [1] | [2] | [3] | [4] | [5] | [6] | [7] 27.6% [at 1 µM, active compounds read low] | [8] | [10]

COc1ccc(-c2ccc3c(c2)[C@H]2[C@H](CCN2C(=O)Cc2cccnc2)[C@H](CO)N3C)cc1
inactive: [1] | [2] | [3] | [4] | [5] | [6] | [7] 35.5% [at 0.26 µM, active compounds read low] | [8] | [9]

O=C(Nc1ccc(C(F)(F)F)cc1)Nc1ccc2c(c1)[C@@H]1C[C@@H](CC(=O)N3CCc4ccccc4C3)O[C@H](CO)[C@@H]1O2
inactive: [1] | [2] | [3] | [4] | [5] | [6] | [7] 19.1% [at 2.1 µM, active compounds read low] | [8] | [9] | [10]

COc1ccc(-c2cn(CC[C@H]3CC[C@@H](NC(=O)Cc4ccccn4)[C@H](CO)O3)nn2)cc1
inactive: [1] | [2] | [3] | [4] | [5] | [6] | [7] 35.1% [at 2.1 µM, active compounds read low] | [8] | [10]

C[C@H](O)C#Cc1ccc([C@@H]2[C@@H](CO)N3CCCCN(S(=O)(=O)c4ccccc4)C[C@H]23)cc1
inactive: [1] | [2] | [3] | [4] | [5] | [6] | [7] 11.5% [at 0.26 µM, active compounds read low] | [8] | [9] | [10]

C[C@H](O)C#Cc1ccc2c(c1)O[C@@H](CN(C)Cc1ccc(-c3ccccc3)cc1)[C@H](C)CN([C@@H](C)CO)S2(=O)=O
inactive: [1] | [2] | [3] | [4] | [5] | [6] | [7] -13.7% | [8] | [10]

C[C@@H]1CCCCO[C@H](CN(C)C)[C@H](C)CN([C@@H](C)CO)C(=O)c2cc(NS(=O)(=O)c3ccc(Cl)cc3)ccc2O1
inactive: [1] | [2] | [3] | [4] | [6] | [7] 34.9% [at 0.26 µM, active compounds read low] | [8] | [9] | [10]

C[C@@H]1CN([C@H](C)CO)C(=O)c2cc(NC(=O)Cc3ccccc3)ccc2O[C@@H](C)CCCCO[C@H]1CN(C)Cc1ccc(Cl)c(Cl)c1
inactive: [1] | [2] | [3] | [4] | [5] | [6] | [8] | [9]

C[C@H]1CN([C@@H](C)CO)C(=O)c2cccc(NC(=O)Nc3cccc4ccccc34)c2O[C@H]1CN(C)CC1CC1
inactive: [1] | [2] | [3] | [4] | [5] | [6] | [7] -29.9% | [8] | [9] | [10]

O=C(NC1CCCC1)N1CCCCN2[C@@H](CO)[C@@H](c3ccc(/C=C/c4ccccc4)cc3)[C@@H]2C1
inactive: [1] | [2] | [3] | [4] | [5] | [6] | [7] 28.4% [at 2.1 µM, active compounds read low] | [8] | [10]

CCCCC1Cc2[nH]c(=S)[nH]c(=O)c2C(c2ccc(F)cc2)O1 (stereo not given)
inactive: [1] | [2] | [4] | [5]

Cc1cccc(OCc2nc(-c3cccnc3)no2)c1
inactive: [1] | [2] | [3] | [5]

Cc1cccc(C(=O)Oc2ccc(/C=N/NC(=O)c3ccccc3O)cc2)c1
inactive: [1] | [2] | [3] | [5]

Nc1ncn([C@H]2C[C@H](O)[C@@H](CO)O2)c(=O)n1
inactive: [1] | [2] | [4] | [5]

O=C(CSc1cccc[n+]1[O-])Nc1cc(S(=O)(=O)N2CCOCC2)ccc1N1CCOCC1
inactive: [1] | [2] | [3] | [5]

COc1ccc(C)cc1NC(=O)C1CCCN(S(=O)(=O)c2cccc3nonc23)C1 (stereo not given)
inactive: [1] | [2] | [4] | [5]

Cc1cnc(NC(=O)CSc2nnc(C)n2N)s1
inactive: [1] | [2] | [4] | [5]

COc1ccc(O)c(C(c2c(C)[nH][nH]c2=O)c2c(C)[nH][nH]c2=O)c1
inactive: [1] | [2] | [3] | [5]

COc1ccc(-c2cn(CC[C@@H]3CC[C@H](NC(=O)Cc4ccccn4)[C@@H](CO)O3)nn2)cc1
inactive: [1] | [2] | [3] | [5] | [6] | [7] -8.11% [at 8 µM, active compounds read low] | [8] | [9] | [10]

CCOC(=O)C1(Cc2ccc(OC)cc2)CCN(C(=O)CN2CCCCC2=O)CC1
inactive: [1] | [2] | [3] | [5]

O=C(Cc1ccccc1)c1ccccc1C(=O)N1CCCCC1
inactive: [1] | [2] | [4] | [5]

O=C(NC1CCCCCC1)C1c2ccccc2C(=O)N1Cc1cccs1 (stereo not given)
inactive: [1] | [2] | [4] | [5]

CC(=O)Nc1ccc(C(=O)CSc2cc(C)c3cccc(C)c3n2)cc1
inactive: [1] | [2] | [3] | [5]

CN1CCN(C(=S)Nc2ccc(Cl)c(Cl)c2)CC1
inactive: [1] | [2] | [4] | [5]

COc1ccc(C2CC(c3ccc(Br)cc3)=NN2C(=S)Nc2ccccc2)cc1 (stereo not given)
inactive: [1] | [2] | [3] | [5]
